# PrPC TRFRET – cell surface PrPC inhibition, primary TR-FRET screen; TR-FRET read-out; P04156; inhibition, % at 13.8 µM; AID 720596; 370,000 tested, 0.43% active; in the data active = inhibition above about 24%; also: 0% = median of the test wells and 100% = reference compound wells
# 3CLpro inhibitor – SARS-CoV 3CLpro protease inhibition; recombinant SARS-CoV 3CLpro, quenched FRET peptide cleavage; inhibition, % at 6 µM; 290,000 tested, 0.14% active; in the data active = inhibition above about 12%
# Mtb hypoxia inh – inhibitors of hypoxia-regulated fluorescent reporter in Mycobacterium tuberculosis | M. tuberculosis hypoxia-regulated fluorescent reporter, fluorescence | AID 1159583 | fluorescence inhibition, % (concentration not given with the values) | 300,000 tested, 0.1% active; in the data active = fluorescence inhibition mostly above about 23%, no sharp cut-off; inactive = mostly below about 17%
# VHR inh abs – DUSP3 (human) phosphatase inhibition; P51452; recombinant VHR phosphatase, pNPP absorbance; inhibition, % at 13.3 µM; 290,000 tested, 0.52% active; in the data active = inhibition above about 50%
# PrP UTR inh – suppresses PrP 5' UTR mRNA reporter expression; inhibition, % (test concentration not listed); 340,000 tested, 0.35% active; cell-based PrP 5' UTR mRNA reporter, plate reader; AID 488862; in the data active = inhibition above about 52%; also: 0 = median of the neutral control wells
# MazEF act – increases E. coli MazEF RNase cleavage of RNA | activation, % at 20 µM | P0AE70 | 350,000 tested, 0.32% active | FAM/BHQ RNA-DNA oligo cleavage fluorescence, 5 h | AID 504720; in the data active = activation above about 50%
# PrPC confirm – cell surface PrPC inhibition, TR-FRET confirmation | shares compounds with PrPC TRFRET | cell surface PrPC level | inhibition, % at 13.8 µM | 1,500 tested, 65% active; in the data active = inhibition above about 25%
# LD9 tox – counter-screen for PrPc inhibitors: cytotoxicity in LD9 cells; luminescence viability; shares compounds with PrPC TRFRET; 1,500 tested, 29% active; inhibition, % at 13.8 µM; in the data active = inhibition above about 9.5%
# An asterisk follows results filed as active; x = not tested or not shown. Compounds with a hit are over-represented: about 1.5% of the library has one in this group of screens.
SMILES,PrPC TRFRET,3CLpro inhibitor,Mtb hypoxia inh,VHR inh abs,PrP UTR inh,MazEF act,PrPC confirm,LD9 tox
Cc1sc2ncnc(Sc3ccccc3C(=O)O)c2c1C,94*,2,3,-13,-18,5,121*,-1
CCCN(C(=O)C(=O)Nc1ccc2nc3n(c(=O)c2c1)CCCCC3)c1ccc(OCC)cc1,31*,1,4,-4,-21,13,12,-2
Cc1ccc(Cc2c(-c3ccc(C#N)cc3)nc3ccc(Br)cn23)cc1,42*,x,x,x,x,-17,47*,2
CCN(CC)C(=O)CSc1nc(N)c(C#N)c(-c2cccs2)c1C#N,63*,5,-5,4,-1,-6,0,-3
O=C(c1nnsc1S(=O)(=O)c1ccc(Cl)cc1)N1CCOCC1,14,3,23,28,6,1,x,x
CC(=NNc1ccccn1)c1ccc2c(c1)OCO2,x,x,2,x,x,x,x,x
CCC(C)Cc1cn(C(CCCN=C(N)N)C(=O)NCCCCCCCCCCC(=O)N2CCNCC2)nn1 (stereo unspecified),x,x,12,x,x,x,x,x
COC(=O)C1=C(c2ccc(OC(F)(F)F)cc2)CC2CCC1N2C(=O)NC1CCCCC1 (stereo unspecified),x,x,-7,x,x,x,x,x
NC(=O)c1ccc(-c2ccc(Br)cc2)o1,53*,2,10,14,-9,0,63*,-9
CC(C)NC(=O)CSc1nc(Cc2ccccc2)nc2ccccc12,13,-3,11,10,-14,3,x,x
COc1cc(C=NNC(=O)CCn2c3ccccc3c3ccccc32)cc(OC)c1OC,x,x,9,x,x,x,x,x
CC[C@H](C)[C@@H]1NC(=O)CNC(=O)c2csc(n2)[C@H](C(C)(C)O)OC(=O)C(C)(C)[C@H](CCCC(C)(Cl)Cl)OC(=O)c2csc1n2,34*,x,x,x,x,x,26*,9
CON=Cc1cc([N+](=O)[O-])ccc1Sc1ccc(C)cc1,x,x,-3,x,x,x,x,x
Cc1ccc(-c2cc(C(=O)N(C)Cc3cnn(C)c3C)c3cc(Br)ccc3n2)cc1,75*,4,17,5,-5,-6,90*,4
c1ccc2sc(Nc3nc4cc5c(cc4s3)OCO5)nc2c1,80*,-3,-3,3,-88,10,63*,-1
O=C(Cc1ccccc1)NN=Cc1ccc[nH]1,x,x,-2,x,x,x,x,x
CC1CCc2cc(F)cc3c(O)c(C(=O)NCC4CCCO4)c(=O)n1c23 (stereo unspecified),31*,-1,x,5,-15,0,40*,-5
O=C(O)CSc1ncnc2scc(-c3ccc(Br)cc3)c12,27*,-2,-4,29,4,-7,24,-3
COc1ccc(Cc2nnc(NN=Cc3ccc(N(C)C)cc3)[nH]c2=O)cc1OC,x,x,4,x,x,x,x,x
CN(CC(Cc1ccccc1)N(CC(Cc1cccc2ccccc12)N(CCc1ccccc1)N=O)N=O)N=O (stereo unspecified),x,x,17,x,x,x,x,x
COc1ccc(C2c3c(ncn(CCN4CCOCC4)c3=N)Oc3ccc4ccccc4c32)cc1 (stereo unspecified),-5,-1,11,3,-1,21,x,x
CCOC(=O)c1sc(NC(=S)NC(=O)CC(C)C)cc1C,37*,0,x,11,-33,-2,40*,1
NC(N)=NS(=O)(=O)c1ccc(NC(=S)NC(=O)c2ccc3c(c2)OCO3)cc1,47*,-3,-7,-12,-36,-39,56*,-9
Oc1ccc(-c2cnc3c(Nc4cccc(OC(F)(F)C(F)F)c4)nccn23)cc1,25*,x,x,x,x,x,25*,-3
CCOC(=O)c1c(/N=C/N(C)C)sc(/C=N/Nc2ccccc2)c1-c1ccccc1,54*,-5,x,-8,-24,5,40*,0
CC(=O)CSc1ncnc2sc3c(c12)CCCC3,30*,-3,12,14,-14,-14,20,-10
COCCCNC(=O)/C(C#N)=C/c1cccc(NC(=O)c2ccccc2Cl)c1,-1,2,x,42,-43,-2,x,x
Cc1cc(N2CCOCC2)ccc1C=C[N+](=O)[O-],x,x,9,x,x,x,x,x
